According to PubChem BioAssay AID925 (National Center for Advancing Translational Sciences (NCATS), 2007):
Several values for one entry are separate records, joined by “and”; a condition that tells them apart may be missing. Equal values may be shown once. The whole screen tested about 65,000 compounds, of which about 40 (0.06%) were called active. Calls follow the shape of the dose curve; as a rule, active = well fitted activation curve with a large enough effect; inconclusive = small, poorly fitted or top-dose-only effect; inactive = flat fitted curve, though single readings scatter. The list comes from a sample in which actives are over-represented; it also holds similar structures and randomly drawn compounds.

Assay: qHTS Assay for Modulators of Hemoglobin Beta Chain Splicing; also: 0% is about no effect
Conditions: HBB splicing reporter cell assay, EGFP reporter with mutant IVS2-654 intron; Potency: activation; series mostly up to 46.1 µM; activation: at the top concentration
In short: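 Compounds were applied for 2 days to HeLa EGFP-654 cells, 500/well in Optimem with 2% FCS. The reporter's EGFP is disrupted by mis-splicing of beta-globin intron IVS2-654. Readout: summed well GFP fluorescence from 488 nm laser scanning; reference was 500 nM antisense […] 654 PNA.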

activation, inactive:
COC(=O)[C@@]1(C)C=C[C@@H](Cc2ccccc2)N1C(C)=O -0.493%, COc1ccc(-c2nc3cnc(OC)nc3n(Cc3ccc(F)cc3)c2=O)cc1 -0.0985%, CC[N+](C)(CC)CCC[n+]1c(-c2ccccc2)c2cc(N)ccc2c2ccc(N)cc21 -0.429% [at 20.6 µM, normalised to 500 nM splice-correcting PNA], O=C(O)c1ccc(C(=O)O)c2c(C(=O)O)ccc(C(=O)O)c12 -1.01% [at 9.22 µM, normalised to 500 nM splice-correcting PNA], COc1ccc(OC)c([C@H](O)CNC(=O)CN)c1 1.06% [at 20.6 µM, normalised to 500 nM splice-correcting PNA], Cc1cccc(C(=O)O)c1 -0.218%, COC(=O)[C@@]1(Cc2ccccc2)[C@H]2c3cc(C(=O)N4CCCC4)n(Cc4ccc(C)o4)c3C[C@H]2CN1C(=O)c1ccccc1 0.0086%, CCON=C1C(C)(C)C(C)(C)C(C)(C)C1(C)C 1.16% [at 9.22 µM, normalised to 500 nM splice-correcting PNA], N#Cc1cccc(-c2ccc3ncnc(NCc4cccs4)c3c2)c1 -0.857%, N#Cc1cccc(-c2nc3cnc(N4CCNCC4)nc3n(C3CC3)c2=O)c1 -0.0364%, CN(C)C(=O)c1ccc(-c2cncnc2Nc2ccccc2)cc1 -0.328%, Cc1noc(C)c1-c1nc(Nc2ccccc2)c2ccccc2n1 -0.209%, CCC[C@@H]1C[C@@]1(CCC)C(NS(=O)(=O)c1cccc2cccnc12)c1ccc(Cl)cc1 (stereo not given in full) 1.95%, COc1ccccc1-c1nc(N2CCN(C)CC2)c2ccccc2n1 -1.17%, O=C(c1cccc(F)c1)N1CCC2(CCCN(Cc3ccncc3)C2)CC1 0.183%, COc1cccc(Cn2c(=O)cnc3cncnc32)c1 4.4%, CN1[C@H]2CC(OC(=O)[C@@H](CO)c3ccccc3)C[C@H]1[C@H]1O[C@H]12 (stereo not given in full) 0.627% [at 20.6 µM, normalised to 500 nM splice-correcting PNA], C/C(CCN1CCc2nc(-c3ccccc3)c(-c3ccccc3)cc2C1)=N\O[C@@H](C)c1cn([C@@H]2COC[C@@H]2O)nn1 -1.08% [at 9.22 µM, normalised to 500 nM splice-correcting PNA], C[C@]1(O)CC[C@H]2[C@H]3CC=C4N5CCN=C5CC[C@@]4(C)[C@H]3CC[C@@]21C -0.0515% [at 9.22 µM, normalised to 500 nM splice-correcting PNA], CC(C)(O/N=C(\C(=O)N[C@@H]1C(=O)N2C(C(=O)[O-])=C(C[n+]3ccccc3)CS[C@@H]12)c1csc(N)n1)C(=O)O -0.237% [at 20.6 µM, normalised to 500 nM splice-correcting PNA], COC(=O)[C@@]1(Cc2ccc(OC)cc2)[C@H]2c3cc(C(=O)N4CCCC4)n(Cc4ccc(C(F)(F)F)nc4)c3C[C@H]2CN1C(=O)c1ccccc1 0.0479%, Cc1cnc(CNc2nc(-c3cccnc3)nc3ccccc23)cn1 -0.583%, N#Cc1ccccc1-c1ccc2ncnc(NCc3cccnc3)c2c1 -2.1%, O=C(c1ccco1)N1CCC2(CC1)CCN(c1ncccn1)CC2 6.14%, COC(=O)[C@@H]1CC[C@H](C)[C@@H](c2ccc(C)cc2)N1C(=O)c1ccc(/C=N\O[C@@H](C)c2cn([C@H](CO)Cc3ccccc3)nn2)cc1 0.582% [at 9.22 µM, normalised to 500 nM splice-correcting PNA] and -0.794% [at 9.22 µM, normalised to 500 nM splice-correcting PNA], CN(C)C(=O)/N=N\C(=O)N(C)C 0.247%, CC/C=C/C/C=C/C/C=C/CCCCCCCC(=O)OCC 0.885%, COc1cccc(Cn2c(=O)c(CCc3ccccc3)nc3cnc(N(C)C)nc32)c1 1.77%, O=C(Cl)c1ccc([N+](=O)[O-])cc1 -0.798%, COC(=O)[C@@]1(Cc2ccc(OC)cc2)[C@H]2c3cc(C(=O)N4CCCC4)n(Cc4ccc(OC(F)(F)F)cc4)c3C[C@H]2CN1C(=O)c1ccccc1 0.6%, COc1ccc(-n2c(=O)c(-c3cn(C)c4ccccc34)nc3cnc(OC)nc32)cc1 1.65%, CC[C@@H]1Cc2cc(O)ccc2C2=C1c1ccc(O)cc1C[C@H]2CC 0.516%, COC(=O)C1(C)C=CC2(CCCCC2)N1C(C)=O (stereo not given) -0.264%, COC(=O)CCCCCN1C(=O)NC(c2ccc(-c3ccccc3)cc2)C(C(=O)OCc2ccccc2)=C1C (stereo not given) -0.877%, Nc1nc2c(ncn2[C@H]2CC[C@@H](CO)O2)c(=O)n1C(=O)c1ccccc1 4.28% [at 9.22 µM, normalised to 500 nM splice-correcting PNA]
